Reference: PubChem BioAssay (Tox21)
Inconclusive results are not listed. Active and inactive are the calls of the source. The call rests on the fitted dose curve; in most records, active means well fitted activation curve with a large enough effect in the repeat runs; inconclusive means weak or mixed curves; inactive means flat fitted curve, though single readings scatter.

Target: Nuclear receptor subfamily 1 group I member 2 (Homo sapiens) (UniProt O75469)
Assay: Human pregnane X receptor (PXR) activation by small molecules, qHTS assay (AID 1346985); further: nearly all actives have a fitted effect of over 40% in size
Conditions: DPX-2 HepG2 CYP3A4-luciferase, 24 h; series mostly up to 38.3 µM; activation: at the top concentration
Description: National Center for Advancing Translational Sciences [NCATS]
NIH Chemical Genomics Center [NCGC]
U.S. Environmental Protection Agency [EPA]
National Institutes of Environmental Health Sciences [NIEHS]
National Toxicology Program [NTP]
The Pregnane X receptor (PXR), a ligand activated nuclear receptor plays a critical role in the regulation of genes involved in drug metabolism and transporters. Activation of PXR may be involved in the unwanted adverse drug-drug interactions. […] Therefore, identification of compounds with the potential for PXR activation can be of importance in improving the efficacy of drugs with less toxicity and avoiding drug-drug interactions.
DPX-2 (Puracyp, Inc.) cell lines, used for screening against human PXR activation has HepG2 cells co-transfected with a PXR response element and a luciferase construct containing CYP3A4 promoter. Increase in luciferase activity can be used to identify the compounds that activate the PXR pathway.
DPX-2 cells were dispensed at 2,000 cells per well in 5uL of assay medium into white, solid-bottom 1536-well plates using a Multidrop Combi dispenser (Thermo Scientific). The assay plates were incubated at 37C for 5hr before transferring 23nL of test compounds dissolved in DMSO and positive control via Pintool station (Wako). The assay plates were incubated at 37C for 24hr. Then 5ul One-Glo assay reagent (Promega) was added to each plate by a Flying Reagent Dispenser (FRD, Aurora Discovery) and following 30 min incubation at room temperature, luciferase activity was quantified on a ViewLux plate reader (Perkin Elmer).
On the % scale 0 is the no-effect control and ±100 the full control effect; potency means the concentration at half of the fitted maximal effect.

| SMILES | activation | Potency |
| --- | --- | --- |
| CC(=O)Oc1cccc(C)c1 | -2.24% (inactive) |  |
| CC(=O)N1C[C@H](O)C[C@H]1C(=O)O | -0.693% (inactive) |  |
| C[N+](C)(C)CCCCCCCCCC[N+](C)(C)C | -2.2% (inactive) |  |
| CN1CC(=O)N/C1=N/C(=O)Nc1cccc(Cl)c1 | 15.2% (inactive) |  |
| CC(=O)Nc1ccc(OCC(O)CNC(C)C)cc1 (stereo not given) | 6.23% (inactive) |  |
| CN(C)[C@@H]1C(=O)C(C(=O)NCN2CCCC2)=C(O)[C@@]2(O)C(=O)C3=C(O)c4c(O)cccc4[C@@](C)(O)C3C[C@@H]12 (stereo not given in full) |  | inactive |
| CC(C)(C)C(=O)Oc1ccc(S(=O)(=O)Nc2ccccc2C(=O)NCC(=O)O)cc1 | -3.75% (inactive) |  |
| CCOC(=O)c1cnc2c(cnn2CC)c1NN=C(C)C |  | 8.91 µM (active) |
| Nc1c2c(nc3c1CCC3)CCCC2 | -2.88% (inactive) |  |
| Nc1ccncc1N | -2.62% (inactive) |  |
| CCCCCCCCCCOc1cc2c(=O)c(C(=O)OCC)c[nH]c2cc1OCC | -15.1% (inactive) |  |
| CN(C)C(=O)Oc1ccc[n+](C)c1 | -0.759% (inactive) |  |
| Cc1ccc(-c2ncc(Cl)cc2-c2ccc(S(C)(=O)=O)cc2)cn1 | 29.3% (inactive) |  |
| CC1=C(C/C=C(\C)CCC[C@H](C)CCC[C@H](C)CCCC(C)C)C(=O)c2ccccc2C1=O | 13.5% (inactive) |  |
| Cc1ccc(C(=O)c2ccc(CC(=O)O)n2C)cc1 | -14.2% [at 17.1 µM] (inactive) |  |
| Cc1ncc(COP(=O)(O)O)c(C=O)c1O | -9.28% (inactive) |  |
| Nc1ccn([C@@H]2O[C@H](CO)[C@@H](O)C2(F)F)c(=O)n1 | 2.69% (inactive) |  |
| COC(=O)C1=C(C)NC(C)=C(C(=O)OC(C)C)C1c1cccc2nonc12 (stereo not given) |  | 0.891 µM (active) |
| COc1ccc2cc1Oc1cc3c(cc1OC)CC[N+](C)(C)[C@H]3Cc1ccc(cc1)Oc1c(OC)c(OC)cc3c1[C@@H](C2)[N+](C)(C)CC3 | -2.44% (inactive) |  |
| CC(=O)OCC(=O)[C@@]1(O)[C@H](C)C[C@H]2[C@@H]3CCC4=CC(=O)C=C[C@]4(C)[C@@]3(F)[C@@H](O)C[C@@]21C | 17.2% [at 17.1 µM] (inactive) |  |

| SMILES | activation | Potency |
| --- | --- | --- |
| CN(C)C(=O)Oc1cccc([N+](C)(C)C)c1 | 2.46% (inactive) |  |
| CCCCCCCCCCCCCCCCCCO | -0.116% (inactive) |  |
| C[N+]1(C)[C@@H]2CC(OC(=O)[C@H](CO)c3ccccc3)C[C@H]1[C@@H]1O[C@@H]12 (stereo not given in full) | -2.03% (inactive) |  |
| CCN[C@@H]1C[C@H](N)[C@@H](OC2OC(CN)=CCC2N)[C@H](O)[C@H]1O[C@H]1OC[C@](C)(O)[C@H](NC)[C@H]1O (stereo not given in full) | -2.81% (inactive) |  |
| CN1CCN(c2cc3c(nn2)Oc2ccccc2N3C)CC1 | 25.4% (inactive) |  |
| CCN[C@H]1C[C@H](C)S(=O)(=O)c2sc(S(N)(=O)=O)cc21 | 2.68% (inactive) |  |
| CO/N=C(\C(=O)N[C@@H]1C(=O)N2C(C(=O)O)=C(CSc3nc(=O)c(O)nn3C)CS[C@H]12)c1csc(N)n1 | -8.37% (inactive) |  |
| NC(=O)N[C@@H](CCC(=O)O)C(=O)O | -12% (inactive) |  |
| CC(C)COC(=O)c1ccc(N)cc1 | 9.5% (inactive) |  |
| O=C(O)CNC(=O)c1ccccc1 | 0.335% (inactive) |  |
| CC[N+](CC)(CC)CCOc1cccc(OCC[N+](CC)(CC)CC)c1OCC[N+](CC)(CC)CC | 0.387% (inactive) |  |
| Cc1ccc(C(=O)Nc2ccc(S(=O)(=O)O)c3cc(S(=O)(=O)O)cc(S(=O)(=O)O)c23)cc1NC(=O)c1cccc(NC(=O)Nc2cccc(C(=O)Nc3cc(C(=O)Nc4ccc(S(=O)(=O)O)c5cc(S(=O)(=O)O)cc(S(=O)(=O)O)c45)ccc3C)c2)c1 | -5.4% (inactive) |  |
| CCCCc1nc(Cl)c(CO)n1Cc1ccc(-c2ccccc2-c2nn[nH]n2)cc1 | -6.1% (inactive) |  |
| C[N+]1(C)CCCC(OC(=O)C(O)(c2ccccc2)c2ccccc2)C1 (stereo not given) | -2.78% [at 17.1 µM] (inactive) |  |
| CC(C)NNC(=O)c1ccncc1 | -6.17% (inactive) |  |
| COc1cc(C(=O)NCc2ccc(OCCN(C)C)cc2)cc(OC)c1OC | 0.903% [at 17.1 µM] (inactive) |  |
| Cc1nc2ccc(CN(C)c3ccc(C(=O)N[C@@H](CCC(=O)O)C(=O)O)s3)cc2c(=O)[nH]1 | -2.78% (inactive) |  |
| C[C@@H]1CCC[C@H](C)N1 | -1.93% [at 17.1 µM] (inactive) |  |
| CCC1C(=O)OCC1Cc1cncn1C (stereo not given) | -1.27% (inactive) |  |
| C[N+]12CCC(CC1)C(OC(=O)C(O)(c1ccccc1)c1ccccc1)C2 (stereo not given) | -8.68% [at 17.1 µM] (inactive) |  |
